Data on 6 molecules can be found in PubChem BioAssay.

Each structure is given as a SMILES string. The source made the active and inactive calls.

Assay [1] concerns Human papillomavirus type 1a protein E7 (residues 44-93). Nature of the assay: small molecules binding HPV E7 44-93 – biochemical, small-molecule microarray, residues 44-93, 635 nm fluorescence, primary screen (AID 1108).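 Also: E7 fragment applied at 1 µg/mL in TBST for 1 h at 4 C; score combines spot fluorescence with its signal to noise ratio.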 To be noted: fluorescence 635 nm, higher = more signal.
Assay [2] in a line: hepatitis C replication reporter changes, two-sided – Huh7 cells, luciferase reporter, HCV replication inhibitor project, primary screen (AID 1109).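 Also: huh7 hepatoma cells harbouring a luciferase neomycin HCV replicon reporter; luciferase luminescence as measure of HCV replicon replication; test concentration not given here.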 To be noted: Huh7 HCV replicon luciferase reporter, 48 h; higher = more signal.
Assay [3] addresses Left-right determination factor 2 (Homo sapiens) (UniProt O00292). Nature of the assay: small molecules binding LEFTY2 protein – biochemical, small-molecule microarray, 635 nm fluorescence scan, primary screen (AID 1110). As to conditions: higher = more signal.
For assay [4], the target named is Calmodulin-1 (Homo sapiens) (UniProt P0DP23). Nature of the assay: small molecules binding calmodulin-1 with EGTA – biochemical, small-molecule microarray, Cy5-labelled CALM1, profiling panel (AID 1111).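 Also: labelled calmodulin applied in Tris saline Tween buffer holding calcium plus EGTA and DTT.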 As to conditions: Cy5-CALM1 binding fluorescence, higher = more signal.
For assay [5] the target is unchanged. Nature of the assay: small molecules binding Ca-loaded calmodulin-1 – biochemical, small-molecule microarray, Cy5-labelled CALM1, plus calcium, artefact control for SMM control-protein annotation, profiling panel (AID 1112).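 Also: score merges spot fluorescence with signal to noise from triplicate slides.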 As to conditions: Cy5-CALM1 binding fluorescence, higher = more signal.
Assay [6] in a line: probe aWnt5a binding to arrayed compounds – biochemical, biotinylated probe, 635/667 nm fluorescence, primary screen (AID 1113).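 Also: score merges 667 nm fluorescence intensity with signal-to-noise per printed feature.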 To be noted: small-molecule microarray, higher = more signal.
Assay [7] is described as follows: probe aShh binding to arrayed compounds – biochemical, biotinylated probe, 635/667 nm fluorescence, primary screen (AID 1114).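 Also: probe is biotin-labelled aShh protein from a stem cell growth factor screen; measures binding of labelled protein to compounds printed on the slide; score merges feature fluorescence at 667 nm with signal-to-noise.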 As to conditions: small-molecule microarray, higher = more signal.
Assay [8] can be described thus: probe aNog binding to arrayed compounds – biochemical, biotinylated probe, 635/667 nm fluorescence, primary screen (AID 1115).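 Also: probe is biotinylated aNog protein used at 0.15 µg/mL for 1 h at 4 C; z-score combines 667 nm fluorescence of each spot with its signal to noise.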 As to conditions: small-molecule microarray, higher = more signal.
For assay [9], the target named is Torsin-1A-interacting protein 1 (Homo sapiens) (UniProt Q5JTV8). Nature of the assay: compound microarray binding of lysate hLAP1 – cell lysate, small-molecule microarray, COS7 lysate, 635/667 nm fluorescence, primary screen (AID 1116). As to conditions: 635 nm fluorescence, higher = more signal.
In assay [10] the target is Alpha-bungarotoxin (Bungarus multicinctus) (UniProt P60615). Nature of the assay: compounds binding labelled alpha-BTX control protein – biochemical, small-molecule microarray, Alexa647 label, 635/667 nm fluorescence, artefact control for SMM control protein annotation, profiling panel (AID 1117). As to conditions: alpha-BTX-A647 binding fluorescence, higher = more signal.

A further assay has as its target Albumin (Bos taurus) (UniProt P02769). The experiment in a line: compounds binding labelled BSA control protein – biochemical, small-molecule microarray, Alexa647 label, 635/667 nm fluorescence, artefact control for SMM control protein annotation, profiling panel (AID 1118).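 Also: score merges 667 nm emission intensity and signal-to-noise per printed compound spot.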 To be noted: BSA-A647 binding, fluorescence 635 nm, higher = more signal.
Assay [11] in a line: probe aXIP binding to arrayed compounds – biochemical, NeuroSMM set, 635/667 nm fluorescence, primary screen (AID 1119).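 Also: probe is the protein aXip251-270 applied at 1 µg/mL to compound-printed slides; binding of probe to printed compounds measured as 667 nm fluorescence plus signal to noise.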 As to conditions: small-molecule microarray, higher = more signal, called active from +8 up or from −8 down.
Assay [12] is described as follows: probe aNOTCH3 binding on compound microarray – biochemical, small-molecule microarray, 635/667 nm fluorescence, primary screen (AID 1120).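 Also: probe is a biotin-tagged antibody raised against NOTCH3 rather than NOTCH3 protein; score merges spot fluorescence near 667 nm with spot signal to noise.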 As to conditions: higher = more signal.
Assay [13] is described as follows: probe aNOTCH2 binding on compound microarray – biochemical, small-molecule microarray, 635/667 nm fluorescence, primary screen (AID 1121).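 Also: score merges feature fluorescence read at 667 nm with its signal to noise.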 As to conditions: higher = more signal.
The target of assay [14] is Carbonic anhydrase 2 (Homo sapiens) (UniProt P00918). The experiment in a line: compounds binding carbonic anhydrase 2 – biochemical, small-molecule microarray, Alexa647-labelled CAII, profiling panel (AID 1122). As to conditions: CAII-A647 binding fluorescence, higher = more signal.
A short description of assay [15]: COS7 lysate on small-molecule microarray, probe aHis, 635 nm (AID 1123).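 Also: z-score combines 667nm fluorescence intensity with signal-to-noise per printed compound spot.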 As to conditions: COS7 cell lysate, fluorescence, higher = more signal.
Assay [16] can be described thus: probe aLAP1 signal on lysate-treated microarray – cell lysate, small-molecule microarray, COS7 lysate, primary screen (AID 1124).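 Also: lysate comes from COS7 cells expressing LAP1 and is applied at 0.3 µg/mL; score merges spot fluorescence near 667 nm with signal-to-noise over triplicate slides.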 As to conditions: probe aLAP1, fluorescence, higher = more signal.
Another assay concerns Sam68 (KHDRBS1). Nature of the assay: compounds binding KHDRBS1 protein – biochemical, small-molecule microarray, 635 nm fluorescence, primary screen (AID 1125).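 Also: score merges 667 nm channel intensity with signal to noise over triplicate slides.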 To be noted: higher = more signal.
Assay [17] concerns Chordin-like protein 2 (CHRDL2). The experiment in a line: compounds binding chordin-like 2 – biochemical, small-molecule microarray, 635 nm fluorescence, primary screen (AID 1126).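 Also: printed compound slides probed with Chrdl2 protein at 4 µg/mL for 1 h at 4 C; score merges 667 nm emission intensity with signal to noise over three replicate slides.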 To be noted: fluorescence 635 nm, higher = more signal.
In assay [18] the target is Concanavalin-A (Canavalia ensiformis) (UniProt P02866). Nature of the assay: compounds binding concanavalin A lectin – biochemical, small-molecule microarray, Alexa647 label, 635 nm, artefact control for SMM control protein annotation, primary screen (AID 1127).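 Also: z combines 667 nm emission intensity with signal-to-noise across three replicate slides.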 As to conditions: ConA-A647 binding fluorescence, higher = more signal.
Concanavalin-A (Canavalia ensiformis), sequence (P02866 whole entry, looked up): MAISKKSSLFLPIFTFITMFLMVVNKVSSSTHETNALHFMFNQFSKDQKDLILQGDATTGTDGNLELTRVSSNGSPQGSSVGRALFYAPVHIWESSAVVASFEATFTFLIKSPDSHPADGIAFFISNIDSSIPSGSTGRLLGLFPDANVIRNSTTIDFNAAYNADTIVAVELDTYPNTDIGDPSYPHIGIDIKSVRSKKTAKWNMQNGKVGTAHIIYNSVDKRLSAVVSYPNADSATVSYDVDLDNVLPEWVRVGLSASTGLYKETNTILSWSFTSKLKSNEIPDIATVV

Alpha-bungarotoxin (Bungarus multicinctus), sequence (P60615 whole entry, looked up): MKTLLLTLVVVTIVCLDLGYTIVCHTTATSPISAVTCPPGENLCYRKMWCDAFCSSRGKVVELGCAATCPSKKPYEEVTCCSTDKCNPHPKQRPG
Torsin-1A-interacting protein 1 (Homo sapiens), sequence (Q5JTV8 whole entry, looked up): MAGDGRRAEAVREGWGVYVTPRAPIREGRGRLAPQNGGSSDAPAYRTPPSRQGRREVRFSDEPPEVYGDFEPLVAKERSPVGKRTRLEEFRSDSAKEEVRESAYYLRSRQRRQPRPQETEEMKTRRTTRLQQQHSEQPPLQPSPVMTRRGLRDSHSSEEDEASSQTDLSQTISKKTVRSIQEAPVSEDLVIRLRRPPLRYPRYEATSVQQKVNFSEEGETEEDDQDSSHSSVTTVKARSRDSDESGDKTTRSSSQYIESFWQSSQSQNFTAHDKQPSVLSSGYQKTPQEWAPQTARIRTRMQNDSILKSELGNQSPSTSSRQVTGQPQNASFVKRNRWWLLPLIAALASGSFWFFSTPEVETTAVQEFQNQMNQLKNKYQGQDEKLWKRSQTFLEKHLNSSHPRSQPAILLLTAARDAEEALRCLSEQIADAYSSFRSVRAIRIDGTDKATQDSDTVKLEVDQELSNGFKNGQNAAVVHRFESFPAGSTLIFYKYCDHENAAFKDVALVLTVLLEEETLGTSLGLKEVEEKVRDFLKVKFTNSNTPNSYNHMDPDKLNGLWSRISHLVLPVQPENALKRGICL
Left-right determination factor 2 (Homo sapiens), sequence (O00292 whole entry, looked up): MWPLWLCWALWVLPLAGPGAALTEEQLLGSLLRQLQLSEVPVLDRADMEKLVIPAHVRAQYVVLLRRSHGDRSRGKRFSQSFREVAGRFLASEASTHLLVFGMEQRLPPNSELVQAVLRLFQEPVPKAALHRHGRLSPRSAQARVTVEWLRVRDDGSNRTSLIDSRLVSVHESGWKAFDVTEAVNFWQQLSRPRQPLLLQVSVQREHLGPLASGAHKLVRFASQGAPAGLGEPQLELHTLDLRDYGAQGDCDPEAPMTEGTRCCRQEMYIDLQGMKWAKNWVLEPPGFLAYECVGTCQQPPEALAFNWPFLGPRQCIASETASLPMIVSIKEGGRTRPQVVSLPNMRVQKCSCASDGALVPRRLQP
Albumin (Bos taurus), sequence (P02769 whole entry, looked up): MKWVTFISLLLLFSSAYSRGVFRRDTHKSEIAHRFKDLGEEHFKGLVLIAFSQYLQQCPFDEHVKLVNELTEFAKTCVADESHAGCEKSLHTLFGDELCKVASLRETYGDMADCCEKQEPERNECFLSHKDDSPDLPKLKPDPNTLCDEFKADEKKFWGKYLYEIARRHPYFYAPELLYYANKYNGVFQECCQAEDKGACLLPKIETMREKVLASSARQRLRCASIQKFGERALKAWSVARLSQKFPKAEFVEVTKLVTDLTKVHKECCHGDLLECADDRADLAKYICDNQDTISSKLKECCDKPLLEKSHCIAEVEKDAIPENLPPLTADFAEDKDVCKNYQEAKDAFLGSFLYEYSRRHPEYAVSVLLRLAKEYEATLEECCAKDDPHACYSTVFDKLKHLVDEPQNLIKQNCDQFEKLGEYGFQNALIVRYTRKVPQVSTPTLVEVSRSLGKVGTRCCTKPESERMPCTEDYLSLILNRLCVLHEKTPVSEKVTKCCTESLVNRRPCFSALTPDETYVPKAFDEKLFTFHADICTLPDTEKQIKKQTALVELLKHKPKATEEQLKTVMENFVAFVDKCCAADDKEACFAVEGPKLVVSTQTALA

Regarding `C=CCN1Cc2ccccc2[C@@H]2OC(c3ccc(OCCCO)cc3)=N[C@]2(CCS(=O)(=O)c2ccccc2)C1=O`, the composite z-score in assay [1] was 1.33; in assay [3], 0.954; in [4] it was 0.804; in assay [5], -0.321; in [6], -0.0009; in [7], 0.377. Moreover, the composite z-score in assay [8] was 0.714; in [9] it was 1.58; in assay [10], 1.42; with Albumin (Bos taurus), -0.292; in assay [12], 0.233; in assay [13], -0.0664. Also, the composite z-score in assay [14] amounted to 0.254; in assay [15] it was 2.96; in assay [16] it was 0.725; with Sam68 (KHDRBS1) it was 1.3; in [17], 1.03; in [18] it was 1.21. This molecule registered a z-score in assay [2] of -1.48. Besides, the composite Z-score in assay [11] is 0.187 (inactive).
As to `CC(C)N1CC=CC23O[C@@H]4C=CCOC(=O)[C@@H]4[C@H]2C(=O)N(CCCCCO)[C@@H]3C1=O` (stereo not given in full), the composite z-score was -0.608 in assay [1]; -0.624 in assay [3]; 0.0459 in assay [4]; 0.395 in assay [5]; -0.18 in [6]; 0.0723 in assay [7]. Moreover, the composite z-score in assay [8] was -0.198; in assay [9], 1.33; in assay [10], -0.35; in the assay with Albumin (Bos taurus), 1.02; in [12], -0.12; in [13], -0.153. In addition, the composite z-score in assay [14] is 0.733; in assay [15], 1.64; in assay [16] it was 0.915; in the assay with Sam68 (KHDRBS1) it was -0.135; in assay [17], -0.574; in assay [18], 0.823. In assay [2], this molecule came in with a z-score of -0.147. In addition, the composite Z-score in assay [11] is -0.194 (inactive).
`O=C1O[C@@H](c2ccccc2)[C@@H](c2ccccc2)N2[C@@H](c3ccc(OCCO)cc3)[C@]3(C(=O)Nc4ccc(C#CC5=CCCCC5)cc43)[C@@H](C(=O)N3CCCCCCC3)[C@H]12`: the composite z-score in assay [1] is 1.45; in [3], 1.59; in assay [4], 2.33; in assay [5], 1.14; in [6] it was 1.21; in [7], 2.92. For the same molecule, the composite z-score in assay [8] worked out at 3.02; in [9] it was 4.33; in assay [10], 2.54; with Albumin (Bos taurus), 0.425; in assay [12], 1.87; in assay [13] it was 0.988. Further, the composite z-score in assay [14] was 0.776; in assay [15], 3.59; in assay [16], 1.6; in the assay with Sam68 (KHDRBS1), 1.28; in [17] it was 1.42; in assay [18], 1.13. Also, the z-score in [2] is -1.58. Also, in assay [11], the composite Z-score was 4.13 (inactive).
`COc1ccc(C(=O)Nc2cccc(CN3C(=O)[C@]4(O[C@H](CCn5cc(CCO)nn5)[C@@H]([Si](C)(C)c5ccc(OC)cc5)[C@@H]4C)c4ccccc43)c2)cc1`: the composite z-score was 1.31 in assay [1]; 0.785 in [3]; 0.628 in [4]; -0.0319 in assay [5]; -0.0685 in assay [6]; -0.0769 in assay [7]. For the same molecule, the composite z-score in assay [8] is 0.0471; in [9], 0.456; in assay [10], 0.547; with Albumin (Bos taurus), 0.196; in assay [12], 0.0066; in [13] it was -0.0142. The composite z-score in [14] was 0.43; in assay [15] it was 0.98; in assay [16], -0.0719; in the assay with Sam68 (KHDRBS1) it was 1.1; in assay [17], 0.306; in assay [18], 0.692. In addition, the z-score in assay [2] was -5.09. For the same molecule, the composite Z-score in [11] was 0.165 (inactive).
Consider `O=C(O)C1N=C(c2ccc(OCCCO)cc2)N(c2ccccc2)O1` (stereo not given), for which the composite z-score was 1.13 in [1]; 0.509 in assay [3]; 0.37 in assay [4]; -0.218 in [5]; -0.0478 in [6]; -0.0769 in assay [7]. In addition, the composite z-score in assay [8] is -0.402; in assay [9], 0.435; in assay [10], 0.447; with Albumin (Bos taurus), 0.811; in [12], 0.0967; in assay [13], -0.037. Moreover, the composite z-score was 0.589 in assay [14]; 0.321 in [15]; -0.287 in [16]; 1.3 in the assay with Sam68 (KHDRBS1); 0.153 in [17]; 0.658 in [18]. The z-score in assay [2] was -0.643. For the same molecule, the composite Z-score in [11] is 0.488 (inactive).
In the case of `NCCCCCNC(=O)[C@H]1C[C@H]2C(=O)N[C@@H](Cc3ccccc3)C(=O)N2[C@H]1c1cccc(OCCO)c1`, the composite z-score was found to be 0.509 in assay [1]; 0.115 in assay [3]; 1.85 in [4]; 1.06 in assay [5]; 0.0328 in [6]; 0.246 in assay [7]. Moreover, the composite z-score stood at 0.296 in assay [8]; 2.09 in [9]; 2.07 in assay [10]; 0.862 with Albumin (Bos taurus); 0.144 in assay [12]; 0.0409 in assay [13]. Also, the composite z-score in assay [14] was 0.438; in assay [15], 0.24; in assay [16], 1.07; with Sam68 (KHDRBS1), 0.474; in [17] it was 0.723; in assay [18], 0.883. In assay [2], the z-score was -0.82. Further, in [11], the composite Z-score is 1.11 (inactive).
